Data published in PubChem BioAssay AID1159580 (chemical genetic matrix, 2015).
“And” between values parts separate entries of the source, which are not always exact repeats. Equal entries are not always repeated. Screen size: about 5,500 compounds; about 2,000 (36%) were called active. Another 18% or so got no clear call; they are omitted. Rule as the data show it: active = normalized growth mostly below about 0.91 (no sharp cut-off); inconclusive = no clear call, values can overlap the other calls; inactive = mostly above about 0.92. The list shows a part of the results.

Experiment: chemical genetic growth profiling, strain panel (AID 1159580);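 also: tested at 20 µM; growth read once vehicle control cultures reached saturation at 30 °C; 1 = growth at the plate median or of vehicle wells; lower values mean less growth of the strain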
Details: S. cerevisiae deletion strains, growth OD

Measured: normalized growth

C=CCN1CC[C@]23c4c5ccc(O)c4OC2C(=O)CC[C@@]3(O)[C@H]1C5 (stereo partly specified)
inactive: locus YAL013W, strain DEP1, active compounds read low 1.01 | locus YAL021C, strain ccr4, active compounds read low 0.935 | locus YAL026C, strain drs2, active compounds read low 0.979 | locus YAL030W, strain snc1, active compounds read low 0.974 | locus YBL061C, strain skt5, active compounds read low 0.978 | locus YBR009C, strain hhf1, active compounds read low 0.987 | locus YBR021W, strain FUR4, active compounds read low 1.01 | locus YBR023C, strain chs3, active compounds read low 0.972 | locus YBR171W, strain sec66, active compounds read low 0.974 | locus YBR229C, strain ROT2, active compounds read low 1 | locus YBR231C, strain swc5, active compounds read low 0.969 | locus YBR279W, strain paf1, active compounds read low 0.955 | locus YCL011C, strain gbp2, active compounds read low 0.941 | locus YCL016C, strain dcc1, active compounds read low 0.986 | locus YCL029C, strain bik1, active compounds read low 0.996 | locus YCL061C, strain MRC1, active compounds read low 0.979 | locus YCL069W, strain vba3, active compounds read low 0.946 | locus YCR088W, strain abp1, active compounds read low 0.98 | locus YDL005C, strain med2, active compounds read low 0.943 | locus YDL035C, strain GPR1, active compounds read low 1.02 | locus YDL040C, strain nat1, active compounds read low 0.967 | locus YDL074C, strain BRE1, active compounds read low 1.05 | locus YDL101C, strain DUN1, active compounds read low 1.02 | locus YDL134C, strain PPH21, active compounds read low 1 | locus YDL185W, strain tfp1, active compounds read low 1.01 | locus YDL192W, strain arf1, active compounds read low 0.988 | locus YDR001C, strain nth1, active compounds read low 0.971 | locus YDR069C, strain doa4, active compounds read low 0.943 | locus YDR101C, strain arx1, active compounds read low 0.989 | locus YDR137W, strain rgp1, active compounds read low 0.959 | locus YDR150W, strain NUM1, active compounds read low 1 | locus YDR159W, strain sac3, active compounds read low 0.962 | locus YDR162C, strain NBP2, active compounds read low 1.01 | locus YDR195W, strain ref2 0.955 | locus YDR297W, strain sur2, active compounds read low 0.962 | locus YDR318W, strain mcm21, active compounds read low 1 | locus YDR334W, strain swr1, active compounds read low 0.95 | locus YDR335W, strain msn5, active compounds read low 0.974 | locus YDR388W, active compounds read low 1 | locus YDR392W, strain spt3, active compounds read low 0.877 | locus YDR502C, strain sam2, active compounds read low 0.984 | locus YEL003W, strain gim4, active compounds read low 0.936 | locus YEL037C, strain rad23, active compounds read low 0.954 | locus YEL061C, strain CIN8 (second series), active compounds read low 0.962 | locus YEL061C, strain CIN8, active compounds read low 1.01 | locus YER015W, strain faa2, active compounds read low 0.97 | locus YER016W, strain bim1, active compounds read low 0.972 | locus YER110C, active compounds read low 0.992 | locus YER111C, strain swi4, active compounds read low 0.97 | locus YER155C, strain BEM2 (second series), active compounds read low 0.979 | locus YER155C, strain BEM2, active compounds read low 1.01 | locus YER167W, strain BCK2, active compounds read low 0.989 | locus YFR010W, strain ubp6, active compounds read low 0.953 | locus YGL078C, strain dbp3, active compounds read low 1 | locus YGL086W, strain mad1, active compounds read low 0.993 | locus YGL167C, strain pmr1, active compounds read low 0.961 | locus YGL173C, strain kem1, active compounds read low 0.971 | locus YGL227W, strain vid30, active compounds read low 0.97 | locus YGL240W, strain doc1, active compounds read low 0.961 | locus YGL248W, strain PDE1, active compounds read low 1.01 | locus YGL253W, strain hxk2, active compounds read low 0.974 | locus YGR078C, strain PAC10, active compounds read low 1.03 | locus YGR135W, strain pre9, active compounds read low 0.99 | locus YGR229C, strain SMI1, active compounds read low 1 | locus YGR252W, strain gcn5, active compounds read low 0.997 | locus YHR013C, strain ard1, active compounds read low 0.926 | locus YHR027C, strain rpn1, active compounds read low 0.97 | locus YHR030C, strain SLT2, active compounds read low 1 and 0.989 | locus YHR079C, strain IRE1 (second series), active compounds read low 1 | locus YHR094C, strain hxt1, active compounds read low 1 | locus YHR129C, strain ARP1, active compounds read low 1.01 | locus YHR142W, strain chs7, active compounds read low 0.946 | locus YHR200W, strain rpn10, active compounds read low 0.998 | locus YIL066C, strain RNR3, active compounds read low 1.01 | locus YIL073C, strain SPO22, active compounds read low 1.02 | locus YIL125W, strain kgd1, active compounds read low 0.997 | locus YIR030C, strain dcg1, active compounds read low 0.997 | locus YJL092W, strain hpr5, active compounds read low 0.957 | locus YJL095W, strain BCK1 (second series), active compounds read low 0.978 | locus YJL095W, strain BCK1, active compounds read low 1.02 and 1 | locus YJL115W, strain asf1, active compounds read low 0.957 | locus YJL129C, strain trk1, active compounds read low 0.917 | locus YJL134W, strain LCB3, active compounds read low 1.01 | locus YJL154C, strain vps35, active compounds read low 0.971 | locus YJL164C, strain tpk1, active compounds read low 0.984 | locus YJL166W, strain qcr8, active compounds read low 0.959 | locus YJL168C, strain set2, active compounds read low 1 | locus YJL187C, strain SWE1 (second series), active compounds read low 1.03 | locus YJL187C, strain SWE1, active compounds read low 0.964 | locus YJR043C, strain POL32, active compounds read low 1.03 | locus YJR066W, strain TOR1, active compounds read low 0.949
